Our source for the outcome and AC50 values is PubChem BioAssay (EPA / NIEHS).

The target of assay [1] is X-box-binding protein 1 (Homo sapiens) (UniProt P17861). As to the kind of experiment: ATG_Xbp1_CIS: Attagene CIS-FACTORIAL HepG2 Assay for human X-box Binding Protein 1 (XBP1) (AID 2282972; active = hit-call score of the fitted dose curve at least 0.9, where 1 is the maximum; inactive = score below 0.9). As to conditions: HepG2 XBP1 cis-element reporter, Attagene multiplex; actives raise or lower the signal. In outline:
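Multiplexed cis-reporter readout in transfected HepG2 liver cells. Exposure lasted 24 hours. Activity in either direction was fitted against DMSO as negative control and baseline.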

Assay [2] addresses Androgen receptor (Homo sapiens) (UniProt P10275). As to the kind of experiment: ATG_AR_TRANS: Attagene TRANS-FACTORIAL HepG2 Assay for human Androgen Receptor (AR) (AID 2282973). As to conditions: HepG2 Attagene TRANS-FACTORIAL AR reporter transcription. Summed up:
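Steps: transfect HepG2 with multiple GAL4-UAS reporter transcription units (TRANS format, exogenous NR-Gal4 protein); dose 24 h; isolate RNA, reverse-transcribe, PCR-amplify, FAM-label, HpaI-digest; resolve by capillary electrophoresis. Positive direction vs DMSO.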

The target in assay [3] is Glucocorticoid receptor (Homo sapiens) (UniProt P04150). Briefly: ATG_GR_TRANS: Attagene TRANS-FACTORIAL HepG2 Assay for human Glucocorticoid Receptor (GR) (AID 2282978).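 Note: activators score as hits since higher reporter transcript over DMSO is fitted.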 Particulars: HepG2 Attagene TRANS GR reporter, mRNA transcription. Summed up: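 Readout is reporter transcript from a chimeric GR-Gal4 acting on GAL4-UAS in transfected human HepG2 liver cells after 24 h exposure, quantified by RT-PCR and capillary electrophoresis. Activation fitted upward against DMSO.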
Sequence of Glucocorticoid receptor (Homo sapiens) (P04150 whole entry, looked up, the tested form may be a part): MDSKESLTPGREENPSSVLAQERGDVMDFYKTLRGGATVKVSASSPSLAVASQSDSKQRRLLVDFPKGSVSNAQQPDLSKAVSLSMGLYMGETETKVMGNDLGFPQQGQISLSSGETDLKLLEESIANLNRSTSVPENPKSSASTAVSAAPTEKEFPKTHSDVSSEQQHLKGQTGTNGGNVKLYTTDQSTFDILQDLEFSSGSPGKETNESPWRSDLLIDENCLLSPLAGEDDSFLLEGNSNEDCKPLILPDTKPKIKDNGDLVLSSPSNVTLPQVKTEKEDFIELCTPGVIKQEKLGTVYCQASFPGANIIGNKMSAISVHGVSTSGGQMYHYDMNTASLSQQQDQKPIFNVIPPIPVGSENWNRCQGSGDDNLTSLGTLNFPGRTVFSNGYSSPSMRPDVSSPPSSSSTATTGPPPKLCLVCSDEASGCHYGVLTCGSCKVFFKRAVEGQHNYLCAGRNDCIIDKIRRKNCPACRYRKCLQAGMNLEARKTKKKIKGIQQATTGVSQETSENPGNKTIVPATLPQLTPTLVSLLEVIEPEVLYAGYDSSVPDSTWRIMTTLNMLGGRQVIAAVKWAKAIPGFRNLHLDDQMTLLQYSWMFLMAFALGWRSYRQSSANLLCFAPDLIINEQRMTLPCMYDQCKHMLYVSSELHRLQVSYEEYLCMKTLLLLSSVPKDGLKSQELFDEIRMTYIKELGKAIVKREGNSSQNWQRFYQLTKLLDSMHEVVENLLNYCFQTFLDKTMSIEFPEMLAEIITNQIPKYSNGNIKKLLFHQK

Assay [4] concerns the target Hepatocyte nuclear factor 4-alpha (Homo sapiens) (UniProt P41235). As to the kind of experiment: ATG_HNF4a_TRANS: Attagene TRANS-FACTORIAL HepG2 Assay for human Hepatocyte Nuclear Factor 4 alpha (HNF4a) (AID 2282982). Particulars: HepG2 HNF4a transactivation reporter, mRNA readout. In outline: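 Using HepG2 liver cells transfected with GAL4-UAS reporter units, chemical-induced mRNA increases were assessed after 24 hours. Fluorescent RT-PCR fragments were separated by capillary electrophoresis and compared with DMSO negative controls.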

Assay [5] can be described thus: ATG_M_06_TRANS: Attagene TRANS-FACTORIAL HepG2 Assay for M06 Transcription Factor (Internal Marker) (AID 2282983).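 Note: reporter transcript level by RT-PCR then capillary electrophoresis fluorescence.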 Particulars: HepG2 Attagene TRANS M06 internal marker reporter. Summed up:
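Background control endpoint: reporter mRNA from transiently transfected HepG2 after 24 h dosing, detected by RT-PCR with capillary electrophoresis fluorescence. Analysed for gain versus DMSO.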

Assay [6] can be described thus: ATG_M_32_TRANS: Attagene TRANS-FACTORIAL HepG2 Assay for M32 Transcription Factor (Internal Marker) (AID 2282984).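 Note: transcript level of a background control reporter unit measured by RT-PCR and capillary electrophoresis.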 Particulars: HepG2 Attagene TRANS M32 internal marker reporter. In outline: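 Fluorescence-detected mRNA induction, HepG2 liver cells, 24 h after dosing. Multiple GAL4-UAS reporter units introduced by transient transfection; background-control endpoint analysed for gain of signal against DMSO.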

The target of assay [7] is Nuclear receptor subfamily 4 group A member 2 (Homo sapiens) (UniProt P43354). Briefly: ATG_NURR1_TRANS: Attagene TRANS-FACTORIAL HepG2 Assay for human Nuclear Receptor Related Protein 1 (NURR1) (AID 2282985). As to conditions: HepG2 Attagene TRANS reporter, mRNA readout. In outline:
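Chimeric NR-Gal4 proteins were expressed in human HepG2 cells bearing GAL4-UAS reporter units, and induced reporter mRNA was quantified 24 h post-dosing by RT-PCR and capillary electrophoresis.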

The target in assay [8] is Transcriptional activator Myb (Homo sapiens) (UniProt P10242). Briefly: ATG_Myb_CIS: Attagene CIS-FACTORIAL HepG2 Assay for human Myeloblastosis (Myb) Proto-Oncogene Transcription Factor (AID 2282986; active = hit-call score of the fitted dose curve at least 0.9, where 1 is the maximum; inactive = score below 0.9). As to conditions: HepG2 Attagene CIS-FACTORIAL Myb reporter transcription; actives raise or lower the signal. In outline:
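Reporter mRNA is quantified by RT-PCR and capillary electrophoresis 24 h after dosing HepG2 cells transfected with cis-regulated reporter units, which track endogenous transcription factor activity. Gain and loss of signal are fitted versus DMSO baseline.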

For assay [9], the target named is Nuclear respiratory factor 1 (Homo sapiens) (UniProt Q16656). Briefly: ATG_NRF1_CIS: Attagene CIS-FACTORIAL HepG2 Assay for human Nuclear Respiratory Factor 1 (NRF1) Orphan Gene (AID 2282987; active = hit-call score of the fitted dose curve at least 0.9, where 1 is the maximum; inactive = score below 0.9). As to conditions: HepG2 NRF1 cis-element reporter, Attagene multiplex; actives raise or lower the signal. In outline: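 Endogenous NRF1-driven reporter transcription in transfected HepG2 cells after 24 h treatment. Readout: RT-PCR products, 6-FAM labelled and resolved by capillary electrophoresis; changes fitted both directions relative to DMSO.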
Sequence of Nuclear respiratory factor 1 (Homo sapiens) (Q16656 whole entry, looked up): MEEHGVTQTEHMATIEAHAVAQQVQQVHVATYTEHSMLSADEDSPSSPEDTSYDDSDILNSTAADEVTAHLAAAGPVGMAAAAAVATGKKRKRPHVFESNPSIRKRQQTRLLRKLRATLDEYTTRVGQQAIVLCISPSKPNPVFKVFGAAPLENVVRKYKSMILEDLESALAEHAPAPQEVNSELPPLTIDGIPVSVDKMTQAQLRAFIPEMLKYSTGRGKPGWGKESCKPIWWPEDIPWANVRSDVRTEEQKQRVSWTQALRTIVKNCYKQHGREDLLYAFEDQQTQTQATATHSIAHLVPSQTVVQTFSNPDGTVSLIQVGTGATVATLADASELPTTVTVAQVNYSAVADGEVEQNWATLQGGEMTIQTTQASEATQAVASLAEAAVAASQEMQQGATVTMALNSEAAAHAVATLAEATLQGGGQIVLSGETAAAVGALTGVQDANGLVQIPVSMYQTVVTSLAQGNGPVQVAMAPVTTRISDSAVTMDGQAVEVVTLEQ

A short description of assay [10]: ATG_NFI_CIS: Attagene CIS-FACTORIAL HepG2 Assay for human Nuclear Factor I (NFI) (AID 2282989; active = hit-call score of the fitted dose curve at least 0.9, where 1 is the maximum; inactive = score below 0.9). Particulars: HepG2 cis-regulatory reporter, NFI response element transcription; actives raise or lower the signal. Summed up: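 Cells: human liver HepG2, transiently transfected with promoter-regulated reporter transcription units. Exposure 24 h. Detection: fluorescent RT-PCR products separated by capillary electrophoresis, normalised to DMSO negative control.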

Assay [11] deals with Myc proto-oncogene protein (Homo sapiens) (UniProt P01106). As to the kind of experiment: ATG_Myc_CIS: Attagene CIS-FACTORIAL HepG2 Assay for human Myelocytomatosis (Myc) Proto-Oncogene Transcription Factor (AID 2282990; active = hit-call score of the fitted dose curve at least 0.9, where 1 is the maximum; inactive = score below 0.9). Particulars: HepG2, Attagene cis-reporter transcription factor activity; actives raise or lower the signal. Summed up:
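HepG2 cells transiently transfected with multiple cis-promoter-driven reporter transcription units, so endogenous TF activity is read. After 24 h compound exposure, reporter mRNA was quantified by RT-PCR, 6-FAM labelling, HpaI digestion and capillary electrophoresis; bidirectional fit versus DMSO.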

Assay [12] deals with Steroid hormone receptor ERR1 (Homo sapiens) (UniProt P11474). As to the kind of experiment: ATG_ERRa_TRANS: Attagene TRANS-FACTORIAL HepG2 Assay for human Estrogen-Related Receptor alpha (ERRa) (AID 2282971). As to conditions: HepG2 Attagene TRANS reporter, ERRa transactivation. In outline: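 Reporter transcript induction was quantified by RT-PCR and capillary electrophoresis of FAM-labelled, HpaI-cut products after 24 h treatment of HepG2 cells carrying transiently transfected GAL4-UAS reporter units and an exogenous ERRa-Gal4 fusion; activity scored as increase over DMSO.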
Sequence of Steroid hormone receptor ERR1 (Homo sapiens) (P11474 whole entry, looked up, the tested form may be a part): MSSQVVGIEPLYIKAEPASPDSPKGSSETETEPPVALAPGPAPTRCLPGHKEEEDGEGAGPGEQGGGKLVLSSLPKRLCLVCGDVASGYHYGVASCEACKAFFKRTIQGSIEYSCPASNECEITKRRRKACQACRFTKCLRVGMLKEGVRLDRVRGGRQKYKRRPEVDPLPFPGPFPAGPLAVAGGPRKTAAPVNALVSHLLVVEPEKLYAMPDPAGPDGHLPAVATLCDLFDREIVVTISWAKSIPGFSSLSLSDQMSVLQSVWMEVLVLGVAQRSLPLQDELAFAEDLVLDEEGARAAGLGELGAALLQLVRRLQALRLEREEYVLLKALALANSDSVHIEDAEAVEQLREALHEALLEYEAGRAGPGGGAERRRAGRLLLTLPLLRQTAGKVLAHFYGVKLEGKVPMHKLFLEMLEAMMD

The nature of assay [13]: ATG_M_19_TRANS: Attagene TRANS-FACTORIAL HepG2 Assay for M19 Transcription Factor (Internal Marker) (AID 2282974). Particulars: HepG2 Attagene TRANS-FACTORIAL M19 internal marker reporter. Summed up: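 Background-control readout: after 24 h chemical exposure of transfected HepG2 carrying GAL4-driven reporter units, RNA was reverse-transcribed, amplified, fluorescently labeled and sized by capillary electrophoresis; gain-of-signal fit against DMSO.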

For assay [14], the target named is Bile acid receptor (Homo sapiens) (UniProt Q96RI1). Briefly: ATG_FXR_TRANS: Attagene TRANS-FACTORIAL HepG2 Assay for Farnesoid X Receptor (FXR) (AID 2282979).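 Note: hits raise reporter mRNA above DMSO so AC50 marks FXR activation.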 Particulars: HepG2 Attagene TRANS FXR-GAL4 reporter transcription. In outline: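 Transient transfection of HepG2 with multiplexed GAL4-UAS reporter units; exogenous FXR-GAL4 chimera. Dose 24 h → TriZol RNA → oligo(dT) RT → PCR, 6-FAM primer extension, HpaI cut → CE. Gain vs DMSO.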
Sequence of Bile acid receptor (Homo sapiens) (Q96RI1 whole entry, looked up, the tested form may be a part): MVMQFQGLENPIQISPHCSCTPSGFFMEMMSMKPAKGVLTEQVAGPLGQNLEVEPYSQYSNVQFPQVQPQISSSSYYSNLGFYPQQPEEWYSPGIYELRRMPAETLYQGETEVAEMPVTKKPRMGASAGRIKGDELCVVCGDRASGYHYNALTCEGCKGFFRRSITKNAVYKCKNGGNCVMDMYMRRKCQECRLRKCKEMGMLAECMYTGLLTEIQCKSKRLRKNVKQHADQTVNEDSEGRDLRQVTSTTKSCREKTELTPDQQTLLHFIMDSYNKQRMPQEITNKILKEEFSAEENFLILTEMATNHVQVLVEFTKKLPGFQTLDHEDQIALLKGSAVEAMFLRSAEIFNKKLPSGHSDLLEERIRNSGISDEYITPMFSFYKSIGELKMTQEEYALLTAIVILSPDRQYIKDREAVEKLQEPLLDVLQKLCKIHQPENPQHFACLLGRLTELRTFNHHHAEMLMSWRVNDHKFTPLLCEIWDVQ

For assay [15], the target named is Oxysterols receptor LXR-alpha (Homo sapiens) (UniProt Q13133). As to the kind of experiment: ATG_LXRa_TRANS: Attagene TRANS-FACTORIAL HepG2 Assay for human Liver X Receptor alpha (LXRa) (AID 2282980). As to conditions: HepG2 Attagene TRANS reporter, LXRa transactivation. In outline:
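Transfect HepG2 with GAL4-UAS multiplex reporter constructs (TRANS format, chimeric receptor-GAL4); treat 24 h; extract RNA, reverse-transcribe, PCR-amplify, FAM-label, HpaI-digest; resolve fragments by capillary electrophoresis. Upward response vs DMSO.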

In assay [16] the target is Oxysterols receptor LXR-beta (Homo sapiens) (UniProt P55055). Briefly: ATG_LXRb_TRANS: Attagene TRANS-FACTORIAL HepG2 Assay for human Liver X Receptor beta (LXRb) (AID 2282981). Particulars: HepG2 Attagene TRANS GAL4-LXRb reporter, mRNA. In outline: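 Liver-derived HepG2 cells transfected with Gal4-responsive reporters were dosed for 24 h. Activation was scored as rise in reporter mRNA, by RT-PCR and capillary electrophoresis, above DMSO baseline.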

Assay [17] concerns the target Estrogen receptor (Homo sapiens) (UniProt P03372). Briefly: ATG_ERa_TRANS: Attagene TRANS-FACTORIAL HepG2 Assay for human Estrogen Receptor alpha (ERa) (AID 2282970). As to conditions: HepG2 Attagene TRANS ERa GAL4 reporter, mRNA. In outline:
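Liver-derived HepG2 cells expressing chimeric nuclear receptor-Gal4 proteins from transient transfection were exposed for 24 hours. Gain of reporter mRNA signal versus DMSO, read by capillary electrophoresis of FAM-labelled PCR products, was recorded.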

A short description of assay [18]: ATG_GAL4_TRANS: Attagene TRANS-FACTORIAL HepG2 Assay for GAL4 (Internal Marker) (AID 2282976). As to conditions: HepG2 Attagene TRANS GAL4 internal marker reporter. In outline: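 First, HepG2 cells were transfected with reporter units under GAL4-UAS control. Next, they were treated with chemical for 24 h. Finally, RNA was reverse-transcribed, PCR-amplified, FAM-labelled and resolved by capillary electrophoresis, with induction scored against DMSO.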

Assay [19] has as its target Estrogen-related receptor gamma (Homo sapiens) (UniProt P62508). Briefly: ATG_ERRg_TRANS: Attagene TRANS-FACTORIAL HepG2 Assay for human Estrogen-Related Receptor gamma (ERRg) (AID 2282977).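 Note: hits increase reporter signal over DMSO so potencies reflect activators.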 Particulars: HepG2 Attagene TRANS reporter, ERRg transactivation. In outline:
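Readout: fluorescent reporter-mRNA fragments resolved by capillary electrophoresis after RT-PCR and HpaI cut. Cells: transiently transfected HepG2 carrying GAL4-UAS reporters driven by exogenous NR-Gal4 chimeras, dosed 24 h. Activity fitted upward relative to DMSO baseline.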

Structures are written as SMILES. Records with an inconclusive call do not appear. Activity calls are given as the source filed them. Rule for the calls, unless noted: active = hit-call score of the fitted dose curve at least 0.9, where 1 is the maximum; inconclusive = response in the unintended direction; inactive = score below 0.9.

Sequence of Transcriptional activator Myb (Homo sapiens) (P10242 whole entry, looked up): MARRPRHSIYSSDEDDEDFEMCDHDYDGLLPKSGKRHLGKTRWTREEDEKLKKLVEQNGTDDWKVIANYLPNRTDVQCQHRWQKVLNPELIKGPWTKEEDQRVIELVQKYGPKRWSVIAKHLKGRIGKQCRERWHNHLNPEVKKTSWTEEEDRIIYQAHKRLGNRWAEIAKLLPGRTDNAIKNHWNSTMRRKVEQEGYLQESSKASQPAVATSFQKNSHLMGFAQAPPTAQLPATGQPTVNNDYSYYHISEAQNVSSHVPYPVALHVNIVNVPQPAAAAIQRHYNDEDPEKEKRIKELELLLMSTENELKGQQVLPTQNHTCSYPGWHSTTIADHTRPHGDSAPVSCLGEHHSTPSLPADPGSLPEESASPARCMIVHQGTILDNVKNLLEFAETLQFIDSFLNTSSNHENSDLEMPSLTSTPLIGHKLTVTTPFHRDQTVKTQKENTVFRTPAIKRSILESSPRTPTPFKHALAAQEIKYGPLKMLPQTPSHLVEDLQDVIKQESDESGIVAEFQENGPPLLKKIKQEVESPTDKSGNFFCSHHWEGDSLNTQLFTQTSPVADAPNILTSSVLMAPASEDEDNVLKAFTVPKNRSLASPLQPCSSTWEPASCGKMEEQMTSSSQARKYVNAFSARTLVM
Sequence of Androgen receptor (Homo sapiens) (P10275 whole entry, looked up, the tested form may be a part): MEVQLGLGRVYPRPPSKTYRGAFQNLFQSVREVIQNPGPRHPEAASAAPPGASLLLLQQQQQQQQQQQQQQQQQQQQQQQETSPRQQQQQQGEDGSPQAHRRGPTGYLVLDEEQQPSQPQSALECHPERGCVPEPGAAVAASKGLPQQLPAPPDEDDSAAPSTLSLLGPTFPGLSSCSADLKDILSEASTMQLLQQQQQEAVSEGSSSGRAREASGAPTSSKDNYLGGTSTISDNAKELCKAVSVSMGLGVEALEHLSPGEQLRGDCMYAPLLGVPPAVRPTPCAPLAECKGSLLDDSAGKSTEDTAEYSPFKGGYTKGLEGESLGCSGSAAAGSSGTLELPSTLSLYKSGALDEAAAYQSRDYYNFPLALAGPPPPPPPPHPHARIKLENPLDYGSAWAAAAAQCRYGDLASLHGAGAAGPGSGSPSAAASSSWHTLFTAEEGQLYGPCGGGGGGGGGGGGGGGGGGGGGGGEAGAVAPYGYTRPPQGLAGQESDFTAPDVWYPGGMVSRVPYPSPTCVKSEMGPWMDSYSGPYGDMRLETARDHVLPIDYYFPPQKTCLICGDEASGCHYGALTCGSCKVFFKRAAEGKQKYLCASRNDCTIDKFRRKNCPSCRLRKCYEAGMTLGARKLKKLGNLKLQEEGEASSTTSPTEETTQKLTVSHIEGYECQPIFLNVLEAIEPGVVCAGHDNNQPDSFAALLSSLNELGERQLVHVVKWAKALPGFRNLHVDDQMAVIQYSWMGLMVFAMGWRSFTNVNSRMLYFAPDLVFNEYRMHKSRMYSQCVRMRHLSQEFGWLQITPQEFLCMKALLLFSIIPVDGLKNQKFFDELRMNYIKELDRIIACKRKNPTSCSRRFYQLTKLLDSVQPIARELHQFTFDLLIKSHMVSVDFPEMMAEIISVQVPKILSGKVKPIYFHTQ
Sequence of X-box-binding protein 1 (Homo sapiens) (P17861 whole entry, looked up): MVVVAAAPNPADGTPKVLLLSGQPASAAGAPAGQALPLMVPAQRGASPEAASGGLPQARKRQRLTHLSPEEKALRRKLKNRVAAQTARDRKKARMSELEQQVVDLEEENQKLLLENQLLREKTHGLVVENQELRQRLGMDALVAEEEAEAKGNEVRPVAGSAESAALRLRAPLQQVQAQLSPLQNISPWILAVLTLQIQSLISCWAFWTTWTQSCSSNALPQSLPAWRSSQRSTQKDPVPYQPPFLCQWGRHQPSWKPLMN
Sequence of Hepatocyte nuclear factor 4-alpha (Homo sapiens) (P41235 whole entry, looked up, the tested form may be a part): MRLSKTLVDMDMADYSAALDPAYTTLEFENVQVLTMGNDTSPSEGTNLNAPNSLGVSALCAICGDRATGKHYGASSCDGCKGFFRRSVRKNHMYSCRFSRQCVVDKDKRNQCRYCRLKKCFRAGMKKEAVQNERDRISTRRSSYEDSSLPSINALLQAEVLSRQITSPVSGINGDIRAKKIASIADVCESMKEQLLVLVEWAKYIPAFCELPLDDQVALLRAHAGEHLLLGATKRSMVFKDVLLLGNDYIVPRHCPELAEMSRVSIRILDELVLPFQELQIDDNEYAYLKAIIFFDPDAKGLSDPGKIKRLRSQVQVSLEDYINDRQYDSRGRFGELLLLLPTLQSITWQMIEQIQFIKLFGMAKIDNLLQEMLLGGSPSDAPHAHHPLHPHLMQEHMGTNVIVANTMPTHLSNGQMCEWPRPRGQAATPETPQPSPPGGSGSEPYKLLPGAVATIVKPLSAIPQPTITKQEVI
Sequence of Myc proto-oncogene protein (Homo sapiens) (P01106 whole entry, looked up): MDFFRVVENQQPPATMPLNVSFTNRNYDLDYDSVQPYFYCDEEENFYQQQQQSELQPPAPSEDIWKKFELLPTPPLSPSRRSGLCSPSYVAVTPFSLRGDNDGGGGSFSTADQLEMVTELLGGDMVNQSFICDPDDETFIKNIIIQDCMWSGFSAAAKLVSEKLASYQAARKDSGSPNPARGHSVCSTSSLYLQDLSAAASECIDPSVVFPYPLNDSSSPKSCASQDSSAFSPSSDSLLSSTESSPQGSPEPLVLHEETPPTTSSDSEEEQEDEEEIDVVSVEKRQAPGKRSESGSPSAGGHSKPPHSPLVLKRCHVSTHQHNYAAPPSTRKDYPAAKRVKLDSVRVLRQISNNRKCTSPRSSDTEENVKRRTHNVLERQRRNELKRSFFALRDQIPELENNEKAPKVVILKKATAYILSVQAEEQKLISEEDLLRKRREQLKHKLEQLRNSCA

Turning to `CCOC(=O)c1ccccc1S(=O)(=O)NC(=O)Nc1nc(Cl)cc(OC)n1`, the call in assay [1], in assay [2], in assay [3], in assay [4], in assay [5] and in assay [6] was inactive. Besides, the compound was classed as inactive in [7], in assay [8], in assay [9], in assay [10] and in assay [11].
As to `C=CC(=O)[O][Sn]([CH2]CCC)([CH2]CCC)[CH2]CCC`, the outcome in [12], in assay [2], in [13], in assay [14], in assay [15] and in assay [4] was inactive. Also, the compound was classed as inactive in [6], in assay [8], in [9] and in assay [11]. The results for the half-maximal activity concentration (AC50) in assay [1], in assay [7] and in [10] were 0.412 µM (active), 0.00109 µM (active) and 0.179 µM (active), respectively.
`CC(C)N(C(=O)CCl)c1ccccc1`: the AC50 is 47.9 µM (active) in [1]; 149 µM (active) in assay [7]; 8.16 µM (active) in [8]; 49.1 µM (active) in assay [9]; 24.3 µM (active) in [10]. The result in assay [2], in assay [3], in assay [16], in [5], in assay [6] and in assay [11] was inactive.
As for `OCC(c1ccc(Cl)cc1)c1ccc(Cl)cc1`, the compound was classed as inactive in assay [17], in assay [3], in assay [14], in assay [4], in assay [5] and in [6]. For the same compound, the call in [8], in assay [9], in assay [10] and in [11] was inactive. In addition, in assay [1], the AC50 is 56.3 µM (active).
As to `C=CCOC(F)(C(F)(F)F)C(F)(F)F`, the outcome in [12], in [1], in [2], in assay [18], in assay [19] and in [14] was inactive. The call in [15], in assay [5], in [7], in assay [8], in assay [9] and in assay [10] was inactive. In assay [11], the compound was classed as inactive.

As a reminder, the AC50 is the concentration at which the activity in the assay is half-maximal.
